PubChem BioAssay

Target: Torsin-1A (Homo sapiens) (UniProt O14656)
Assay: TOR1A wild-type binding on microarray – cell lysate, small-molecule microarray, lysate, 635/667 nm, primary screen (AID 1149)
Conditions: COS7 hTOR1A-WT lysate, 635 nm fluorescence, higher = more signal

Torsin-1A (Homo sapiens), sequence (O14656 whole entry, looked up): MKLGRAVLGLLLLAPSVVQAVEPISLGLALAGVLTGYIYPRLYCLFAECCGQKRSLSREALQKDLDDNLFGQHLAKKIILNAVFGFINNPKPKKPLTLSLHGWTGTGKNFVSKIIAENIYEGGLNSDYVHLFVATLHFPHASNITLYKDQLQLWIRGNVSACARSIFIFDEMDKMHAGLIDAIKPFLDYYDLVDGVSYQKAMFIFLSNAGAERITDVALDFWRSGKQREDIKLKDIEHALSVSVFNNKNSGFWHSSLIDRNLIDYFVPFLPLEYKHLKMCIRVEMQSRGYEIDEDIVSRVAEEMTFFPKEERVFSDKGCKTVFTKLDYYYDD

SMILES	composite z-score
COc1ccc(C(O)C2C=CC3C(=O)N(Cc4ccccc4)C(=O)C3N2n2cnnc2)cc1OCc1ccccc1 (stereo not drawn)	-0.476
COC(=O)[C@@]1(Cc2ccc(OC)cc2)[C@H]2c3cc(C(=O)N4CCCC4)n(Cc4ccc(C)c(F)c4F)c3C[C@H]2CN1C(=O)c1ccccc1	-0.429
CC(=O)NCCCC[C@@H]1NC(=O)[C@H]2C[C@@H](C(=O)NCCCCCCNC(=O)CS)[C@@H](c3ccc(O)cc3)N2C1=O	0.365
COCCOC(=O)N1C(=O)[C@@]2(c3cc(C#CC4(O)CCCCCC4)ccc31)[C@H](c1ccc(OCCO)cc1)N1[C@H](c3ccccc3)[C@H](c3ccccc3)OC(=O)[C@H]1[C@@H]2C(=O)N1CCN(c2ncccn2)CC1	0.782
CCCCCN1CC=CC23O[C@@H]4/C=C\CCC(C)OC(=O)C4[C@H]2C(=O)N(C(C)CO)[C@@H]3C1=O (stereo partly drawn)	-1.11
COc1ccc(C#Cc2ccc3c(c2)[C@]2(C(=O)N3)[C@H](C(=O)NC[C@H](O)c3ccccc3)[C@H]3C(=O)O[C@H](c4ccccc4)[C@H](c4ccccc4)N3[C@@H]2c2ccc(O)cc2)cc1	0.179
COc1ccc(C#Cc2ccc3c(c2)[C@]2(C(=O)N3)[C@H](c3ccccc3OCCO)N3[C@H](c4ccccc4)[C@H](c4ccccc4)OC(=O)[C@H]3[C@@H]2C(=O)Nc2nc3ccccc3s2)cc1	0.0821
CN1C(=O)C2C=CC(C(O)c3ccco3)N(Nc3ccccc3)C2C1=O (stereo not drawn)	0.336

Target: Torsin-1A (Homo sapiens) (UniProt O14656)
Assay: torsin A mutant lysate binding on microarrays – cell lysate, small-molecule microarray, COS7 lysate, 635/667 nm fluorescence, primary screen (AID 1150);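 note: score pools 667 nm emission and signal to noise measuring lysate protein binding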
Conditions: COS7 hTOR1A mutant lysate, 635 nm fluorescence, higher = more signal

SMILES	composite z-score
COCCOC(=O)N1C(=O)[C@@]2(c3cc(C#CCC(C(=O)OC)C(=O)OC)ccc31)[C@H](c1ccccc1OCCO)N1[C@H](c3ccccc3)[C@H](c3ccccc3)OC(=O)[C@H]1[C@@H]2C(=O)N1CCN(c2ncccn2)CC1	1.19
C=CCC(OC(C)=O)[C@@H]1[C@@H](N(Cc2ccc(-c3ccccc3)cc2)C(=O)c2cccc3ccccc23)c2cc(OCCCO)ccc2N1C(=O)c1ccc(-c2ccccc2)cc1 (stereo partly drawn)	0.499
O=C(NCCO)C1=C[C@H](Oc2ccccc2I)[C@@H](O)[C@H](N(Cc2ccco2)C(=O)Cc2ccccc2)C1	0.0805
C#C[C@H](O[Si](C#Cc1ccc(Oc2ccccc2)cc1)(C(C)C)C(C)C)c1ccccc1	0.122
CC1CC/C=C\[C@H]2OC34C=CCN(Cc5ccccc5)C(=O)[C@H]3N(CCCO)C(=O)[C@@H]4C2C(=O)O1 (stereo partly drawn)	-1.56
CCOC(=O)C[C@H]1[C@H](OC(=O)c2ccc(C(=O)c3ccccc3)cc2)[C@@H](NC(=O)c2ccccc2)c2cc(OCCCO)ccc2N1C(=O)Cc1ccc(OC)cc1	0.322
CC(C)CNC(=O)[C@@]1(Cc2ccccc2I)c2ccccc2C(=O)N(C2CCCCC2)[C@H]1c1ccc(CO)cc1	0.551
Cc1ccc(S[C@]2(C(=O)NCCCN(C)C)CC(=O)N(Cc3ccccc3C(F)(F)F)[C@@H]2c2ccc(CO)cc2)cc1	0.801
C=CC[C@]1(C(=O)NCCCOC)N=C(c2ccc(OCCCO)cc2)O[C@H]1c1ccccc1CN=[N+]=[N-]	0.749
Cc1ccc(S[C@]2(C(=O)NCCCN(C)C)CC(=O)N(Cc3cc(C(F)(F)F)cc(C(F)(F)F)c3)[C@@H]2c2ccc(CO)cc2)cc1	-0.256
CCCC[C@H]1OB(O)C[C@H]2C1=C(COC)Cn1c(=O)n(-c3ccccc3)c(=O)n12	0.0861
COc1ccc(/C=C/C=O)cc1	0.0564
NC(=O)NCC#Cc1ccc2c(c1)[C@]1(C(=O)N2)[C@H](c2ccccc2OCCO)N2[C@H](c3ccccc3)[C@H](c3ccccc3)OC(=O)[C@H]2[C@@H]1C(=O)Nc1nc2ccccc2s1	0.0313
C=CCC(OC(C)=O)[C@@H]1[C@@H](N(Cc2ccc(-c3ccccc3)cc2)C(=O)c2ccc(-c3ccccc3)cc2)c2cc(OCCCO)ccc2N1C(=O)Cc1ccc2ccccc2c1 (stereo partly drawn)	0.42
Cc1ccc(N2C(=O)c3ccccc3[C@@H](C(=O)NC3CC3)[C@@H]2c2ccc(CO)cc2)nc1	0.969
COCCCNC(=O)[C@@]1(C)c2ccccc2C(=O)N(C(C)C)[C@H]1c1ccc(CO)cc1	0.776
COC(=O)[C@@]1(Cc2ccc(OC)cc2)[C@@H]2C(=CC(=O)[C@H]2CC(=O)C(=O)N2CCCC2)CN1C(=O)c1ccccc1	0.31
C=C(COC)/C(=C/C[C@@H](OC(=O)c1ccncc1)c1ccc(CO)o1)c1cc(C(=O)OC)ccc1OC	0.756

SMILES	composite z-score
NC(=O)NCC#Cc1ccc2c(c1)[C@]1(C(=O)N2)[C@H](C(=O)Nc2nc3ccccc3s2)[C@H]2C(=O)O[C@H](c3ccccc3)[C@H](c3ccccc3)N2[C@@H]1c1ccccc1OCCO	0.0607
COc1ccc(C(=O)Nc2ccc(CN3C(=O)[C@]4(O[C@H](CCO)[C@@H]([Si](C)(C)c5ccc(OC)cc5)[C@@H]4C)c4ccccc43)cc2)cc1	0.165
COc1cc2c(cc1OC)CN(C(=O)[C@@H]1[C@H]3C(=O)O[C@H](c4ccccc4)[C@H](c4ccccc4)N3[C@H](c3ccc(O)cc3)[C@@]13C(=O)Nc1ccccc13)CC2	0.341
[N-]=[N+]=Nc1ccccc1[C@@H]1OC(c2ccc(OCCCO)cc2)=N[C@]1(CCS(=O)(=O)c1ccccc1)C(N)=O	0.91
COC(=O)[C@@]1(Cc2ccc(F)cc2)[C@H]2c3cc(C(=O)N4CCCC4)n(CCCNc4ncc(C(F)(F)F)cc4Cl)c3C[C@H]2CN1C(=O)c1ccccc1	-0.0136
[N-]=[N+]=Nc1ccccc1[C@@H]1OC(c2ccc(OCCCO)cc2)=N[C@]1(Cc1ccccc1)C(=O)N1CCOCC1	0.58
C=CCC(OC(C)=O)[C@@H]1[C@@H](N(Cc2ccc(-c3ccccc3)cc2)C(=O)Cc2ccc(OC)cc2)c2cc(OCCCO)ccc2N1C(=O)Cc1ccc2ccccc2c1 (stereo partly drawn)	0.616
CC1(C)C2C=C(C(O)C3C=CC4C(=O)NC(=O)C4N3Nc3ccc(Cl)cc3Cl)C[C@@H]1C2 (stereo partly drawn)	1.09
CO[C@H]1O[C@H](CO)[C@@H](OC(=O)Nc2cccc(F)c2)[C@H](OC(=O)Nc2ccccc2)[C@@H]1OC(=O)Nc1ccccc1	0.505
COc1ccc(C(O)C2C=CC3C(=O)N(Cc4ccccc4)C(=O)C3N2n2cnnc2)cc1OCc1ccccc1 (stereo not drawn)	0.562
COC(=O)[C@@]1(Cc2ccc(OC)cc2)[C@H]2c3cc(C(=O)N4CCCC4)n(Cc4ccc(C)c(F)c4F)c3C[C@H]2CN1C(=O)c1ccccc1	0.839
CC(=O)NCCCC[C@@H]1NC(=O)[C@H]2C[C@@H](C(=O)NCCCCCCNC(=O)CS)[C@@H](c3ccc(O)cc3)N2C1=O	2.14
COCCOC(=O)N1C(=O)[C@@]2(c3cc(C#CC4(O)CCCCCC4)ccc31)[C@H](c1ccc(OCCO)cc1)N1[C@H](c3ccccc3)[C@H](c3ccccc3)OC(=O)[C@H]1[C@@H]2C(=O)N1CCN(c2ncccn2)CC1	0.629
CCCCCN1CC=CC23O[C@@H]4/C=C\CCC(C)OC(=O)C4[C@H]2C(=O)N(C(C)CO)[C@@H]3C1=O (stereo partly drawn)	-0.742
COc1ccc(C#Cc2ccc3c(c2)[C@]2(C(=O)N3)[C@H](C(=O)NC[C@H](O)c3ccccc3)[C@H]3C(=O)O[C@H](c4ccccc4)[C@H](c4ccccc4)N3[C@@H]2c2ccc(O)cc2)cc1	0.587
COc1ccc(C#Cc2ccc3c(c2)[C@]2(C(=O)N3)[C@H](c3ccccc3OCCO)N3[C@H](c4ccccc4)[C@H](c4ccccc4)OC(=O)[C@H]3[C@@H]2C(=O)Nc2nc3ccccc3s2)cc1	0.479
CN1C(=O)C2C=CC(C(O)c3ccco3)N(Nc3ccccc3)C2C1=O (stereo not drawn)	-0.59
